In the library only some 6% were active in any assay of this set; here they are far more common.
DRD3 agonist: D3 dopamine receptor (human) agonism; AID 652048; max activation, %; P35462; D3R DiscoveRx beta-arrestin cells, luminescence, 90 min; 410,000 tested, 0.58% active; in the data active = max activation above about 30%; note: 0% is about no effect
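Cells at 1500/well, incubated overnight, then treated with pinned compounds (dopamine as control) for 90 min at 37 degrees C. DiscoveRx reagent added for 30 - 60 minutes at room temperature; luminescence read.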
D1 agonist: activates the human D1 dopamine receptor; HEK293 T-REx D1 cells, calcium flux, agonist mode; activation, % at 2 µM; 360,000 tested, 1% active; AID 504660; P21728; in the data active = activation above about 30%; note: 0% is about no effect
Target sequence (P21728 whole entry, looked up): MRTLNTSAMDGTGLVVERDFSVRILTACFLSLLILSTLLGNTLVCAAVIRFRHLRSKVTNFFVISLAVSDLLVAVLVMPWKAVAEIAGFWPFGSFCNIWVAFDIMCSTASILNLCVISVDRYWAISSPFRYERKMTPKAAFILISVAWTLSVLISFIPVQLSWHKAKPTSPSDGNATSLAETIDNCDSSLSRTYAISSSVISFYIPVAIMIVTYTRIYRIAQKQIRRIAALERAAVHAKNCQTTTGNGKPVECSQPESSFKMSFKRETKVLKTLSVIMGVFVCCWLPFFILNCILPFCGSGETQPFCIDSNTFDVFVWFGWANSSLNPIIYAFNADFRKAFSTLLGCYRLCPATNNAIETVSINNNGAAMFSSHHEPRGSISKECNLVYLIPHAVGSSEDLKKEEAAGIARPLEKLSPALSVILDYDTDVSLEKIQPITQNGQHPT
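Inducible HEK293 T-REx D1 cells, force-coupled to calcium signalling, were plated at 4000 cells/well with tetracycline and held overnight at 30 C. After no-wash calcium dye loading, compound-evoked calcium rise over 180 s flagged agonists.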
D1 antagonist: blocks dopamine activation of the human D1 receptor | P21728 | HEK293 TREx D1 cells, calcium flux, dopamine EC80; stronger effect = lower value | activity change, negative = inhibition, % at 10 µM | 360,000 tested, 3.2% active | AID 504652; in the data active = activity change below about -30%; note: % is set by controls: 0 for no effect and ±100 for the full control effect
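Using tetracycline-induced force-coupled D1 Hek293 cells and a calcium dye, signals were followed for 180 s after compound, then for 180 s after EC80 dopamine, to detect inhibitors.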
D1 potentiator: potentiators of human D1 dopamine receptor; potentiation, % at 10 µM; P21728; HEK293 TREx D1 cells, calcium flux, dopamine EC20 potentiation; 360,000 tested, 0.036% active; in the data active = potentiation above about 30%; note: 0% is about no effect
D3 antag: blocks the human D3 dopamine receptor; P35462; D3R cells, DiscoveRx beta-arrestin luminescence, antagonist mode; stronger effect = lower value; max response, negative = inhibition, %; 360,000 tested, 2.5% active; AID 652054; in the data active = max response below about -50%; inconclusive = no clear call, values can overlap the other calls; note: % is set by controls: 0 for no effect and ±100 for the full control effect
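Cells plated overnight at 1500 cells/well, then exposed to library compounds with dopamine controls for 90 minutes at 37 degrees C. DiscoveRx reagent added for 30–60 minutes at room temperature; luminescence read, quantitative HTS format.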
* marks the source's active call; other numbers are inactive results; ? = inconclusive; . = no result given; ! = repeats disagree.

SMILES | DRD3 agonist | D1 agonist | D1 antagonist | D1 potentiator | D3 antag
COc1ccc2c(c1)c1c(c(=O)n(Cc3ccccc3)c(=O)n1Cc1cc(C)ccc1C)n2C | 7 | 0 | 9 | 0 | .
CCc1ccc(OC2(C)CCN(Cc3ccc4c(c3)OCCO4)C2)cc1 (centres undefined) | -18 | . | . | . | 11
CCOC(=O)C1(CCCc2ccccc2)CCN(CCCn2cccn2)CC1 | -1 | 37* | -8 | -1 | ?
OC(COc1ccc2cc(Br)ccc2c1)CN1CCCC1 (centres undefined) | -16 | 68* | -66* | -4 | -27
CCOc1ccc(NC(=O)CC2C(=O)OCCN2CC)cc1 (centres undefined) | -2 | 1 | 0 | -4 | .
COc1ccccc1N1CCN(C(=O)c2nc(SC)ncc2Cl)CC1 | -10 | -1 | -4 | 4 | .
CC1CCN(S(=O)(=O)c2cccc(C(=O)N3CCN(c4ccc(F)cc4)CC3)c2)CC1 | -6 | 4 | -39* | -3 | -24
CCOC(=O)Cc1csc(NC(=O)c2ccc(S(=O)(=O)N3CCCCC3)cc2)n1 | 36* | 8 | -8 | -3 | 14
C[C@H](O)[C@@H]1CN2CCc3c([nH]c4ccccc34)[C@@H]2C[C@@H]1N(C)C(=O)Nc1cc(Cl)cc(Cl)c1 | -15 | . | . | . | -50*
Cc1ccc(C)c(S(=O)(=O)c2cn(Cc3ccccc3)c3cc(N4CCCC4)c(F)cc3c2=O)c1 | -25 | 2 | -35* | -2 | .
COc1cc(NC(=O)c2ccc(C(=O)Nc3cc(OC)c(Cl)cc3OC)cc2)c(OC)cc1Cl | 5 | 7 | -3 | 1 | .
Cc1c(CNC2CCCCCC2)c(C(=O)O)c(C)n1Cc1cccc(Cl)c1 | -12 | -4 | 0 | -1 | .
CCOC(=O)CSc1nnc(-c2c[nH]c3ccccc23)n1CC | 1 | 12 | -3 | . | 6
Cc1ccc2oc(=O)n(CC(=O)OCCC(C)C)c2c1 | 0 | 2 | -4 | -5 | -22
Oc1ccc(C=NCC2COc3ccccc3O2)cc1 (centres undefined) | -32 | 2 | -7 | 2 | -24
OC[C@@H]1CN(Cc2cccs2)C[C@H](n2cnc3c(NCc4ccncc4)ncnc32)O1 | 6 | . | . | . | 19
CCN(CC)S(=O)(=O)c1cccc(-c2nnc(SCCCC(=O)c3ccc(F)cc3)o2)c1 | 4 | 34* | 0 | -3 | 36
CCOC(=O)C1(CCOc2ccccc2)CCN(Cc2cccc(OC)c2O)CC1 | -14 | 13 | -45* | -7 | -24
COCCNC(=O)C1CCCN(C(=O)c2ccc(SC(F)(F)F)cc2)CC1 (centres undefined) | 3 | . | . | . | -27
CCOc1ccc(NC(=O)C(=O)NCCN2CCN(C(=O)c3ccc(C)cc3)CC2)cc1 | -22 | 0 | -1 | -1 | -60*
Cc1cccc(NS(=O)(=O)c2ccc(C(=O)NCC(c3ccccc3)N(C)C)cc2)c1C (centres undefined) | -20 | 48* | 1 | -2 | -25
N#CNC(=Nc1cccc(F)c1)SCc1ccccc1F | 0 | 20 | -40* | -4 | 18
Cn1c(C(=O)NCCc2ccccc2)cc2cc(S(=O)(=O)N3CCCCC3)ccc21 | 5 | 5 | -29 | -2 | .
CC(C)NCCOCCSc1ccc(Cl)cc1 | -9 | 3 | -7 | 2 | -84*
COC(=O)/C=C1/N/C(=N\c2nc(C)cc(C)n2)N(c2ccccc2)C1=O | 20 | 1 | -7 | 0 | -13
SMILES | DRD3 agonist | D1 agonist | D1 antagonist | D1 potentiator | D3 antag
Cc1c(O)c2c3c(cccc3c1O)C(=O)N(c1ccccc1)C2=O | 14 | 53* | -8 | -2 | 67
OC(CNCCc1ccc(Cl)cc1)COc1cc(Cl)ccc1Cl (centres undefined) | -6 | 35* | -5 | 5 | -26
C=CC[C@@H](CC(=O)N[C@@H](CO)Cc1ccccc1)C(=O)NC[C@H](OC(=O)[C@@H](CC=C)Cc1ccc(F)cc1)c1ccccc1 | 53* | . | . | . | 43
CCOC(=O)c1c(S(=O)(=O)N2CCC(C(=O)Nc3cccc(C#N)c3)CC2)c(C)n(C)c1C | 6 | -1 | -4 | 0 | .
Cn1cc(CN2CCCCC2CO)c(-c2ccc(Oc3ccccc3)cc2)n1 (centres undefined) | 4 | 7 | -1 | -6 | -7
Cc1ccc(S(=O)(=O)Nc2cncnc2NS(=O)(=O)c2ccc(C)cc2)cc1 | -3 | . | . | . | 3
CCC1Nc2ncnc(N3CCc4ccccc4C3)c2N(Cc2ccc(Cl)cc2)C1=O (centres undefined) | -24 | . | . | . | -8
CC(NC(=O)c1ccc(Br)o1)C1CCCO1 (centres undefined) | 5 | 0 | -31* | -10 | 2
CCCCC(CC(O)COCCC)c1n[nH]c(=S)n1-c1ccccc1 (centres undefined) | 7 | 5 | -45* | -2 | 7
